# Experimental data from PubChem BioAssay (Tox21).
# Inconclusive results are not listed. A number with no mark means an inactive call. Calls come from the whole dose curve; as a rule, active = well fitted cell-killing curve with a large enough effect in the repeat runs (not every such curve was filed as active); inconclusive = weak or mixed curves, or effect the other way; inactive = no such curve, though single readings can be large or run the other way.
# Assay: qHTS assay to identify small molecule antagonists of the estrogen related receptor signaling pathway with the pleiotropic PPARgamma coactivator (PGC) from Tox21 10K library - cell viability counter screen (AID 1224840); note: nearly all actives have a fitted effect of over 40% in size
# Conditions: PGC/ERR reporter cells viability, CellTiter-Fluor, 17.5 h; series mostly up to 92.4 µM; viability change, negative = cytotoxic: at the top concentration
# Source text: National Center for Advancing Translational Sciences [NCATS]
# NIH Chemical Genomics Center [NCGC]
# U.S. Environmental Protection Agency [EPA]
# National Institutes of Environmental Health Sciences [NIEHS]
# National Toxicology Program [NTP]
# U.S. Food and Drug Administration [FDA]
# Estrogen related receptors (ERRs), the first orphan nuclear receptors discovered, play an important role in the control of cellular energy metabolism. ERRs are required for high-energy production in response to the environmental challenges. The pleiotropic PPARgamma coactivator (PGC) is a major partner of ERR and a key regulator in energy homeostasis. Together they have been implicated in the etiology of metabolic disorders such as Type 2 diabetes and metabolic syndrome. ERR-alpha was also identified as an adverse marker for breast cancer progression; ERR-alpha-positive tumors have a poor prognosis. To screen and to identify environmental compounds that perturb the ERR and PGC/ERR signaling pathways could provide valuable information for potential therapeutic or preventive measures in the treatment of metabolic disease. To differentiate true PGC/ERR antagonists or agonist from cytotoxic substances, the assay is multiplexed with cell viability assay.
# Tox21 Assay Protocol Summary:
# The PGC/ERR cells were dispensed at 2,000 cells/5 ul/well in 1536-well white plates using a Multidrop dispenser. After the assay plates were incubated at a 37 C/5% CO2 incubator for 6 hours, 23 nL of compounds dissolved in DMSO, positive and negative controls or DMSO only was transferred to the assay plate by a pin tool. The plates were incubated at 37 C for 17.5 hours. 1 ul/well of CellTiter-Fluor reagent was added into the assay plates using a Flying Reagent Dispenser. After 30-minute incubation at 37 C/5% CO2, the fluorescence intensity in the plates was measured using a ViewLux plate reader.
# % is set by controls: 0 for no effect and ±100 for the full control effect.
row,SMILES,"viability change, negative = cytotoxic"
1,CC/C=C\CCCCCCCCCCOC(C)=O,2.81%
2,CC(=O)c1c(C)cc(C(C)(C)C)cc1C,-5.59%
3,CC(C)(O)CCCC1=CCC(C=O)CC1 (stereo not given),0.324%
4,CCCCN1C(=O)c2ccccc2C1=O,-2.51%
5,CC1(C)S[C@@H]2[C@H](NC(=O)Cc3ccccc3)C(=O)N2[C@H]1C(=O)O (tested in a mixture with another compound),14.2% [at 42.5 µM]
6,CSC(=O)c1cccc2nnsc12,-3.46%
7,CN(C)CCc1c[nH]c2ccc(CS(=O)(=O)N3CCCC3)cc12,0.911% [at 42.5 µM]
8,CC1(C)CC(N)CC(C)(C)N1,1.98%
9,CCC(=O)OCCOc1ccccc1,0.0833%
10,CCCc1ncc(C(=O)O)s1,0.367% [at 42.5 µM]
11,CC(=O)c1ccc(O)c(C(N)=O)c1,18.5% [at 42.5 µM]
12,CC1(C)C(=O)C(C)(C)C1=O,4.95%
13,C=CCn1cc[n+](C)c1,9.9%
14,N=C(N)S(=O)O,-5.97%
15,CC(C)(C)C(=O)CC(=O)C(C)(C)C,-2.83%
16,COC(=O)c1ccc(NC(C)=O)cc1OC,-1.32% [at 42.5 µM]
17,CCCCCCCCOCCC#N,4.85%
18,CC(C)(C)c1ccc(N)cc1,-11.7%
19,Cc1cc(N)no1,7%
20,CN(C)CCC[C@@]1(c2ccc(F)cc2)OCc2cc(C#N)ccc21,-12.7% [at 42.5 µM]

row,SMILES,"viability change, negative = cytotoxic"
1,CCOc1ccccc1OCCN[C@H](C)Cc1ccc(OC)c(S(N)(=O)=O)c1,0.0936% [at 42.5 µM]
2,COc1cc(S(N)(=O)=O)cc(C(=O)O)c1OC,4.32% [at 42.5 µM]
3,CC(=O)OCC(=O)[C@@]1(O)CC[C@H]2[C@@H]3CCC4=CC(=O)C=C[C@]4(C)[C@H]3[C@@H](O)C[C@@]21C,1.01% [at 42.5 µM]
4,CC(=O)OC/C=C(/C)CCC=C(C)C,1.75%
5,CCCCc1ccc(Cl)cc1,4.13%
6,C[Si](C)(C)O[Si](O)(O)O,2.95%
7,O=c1[nH]c(=O)c2cn[nH]c2[nH]1,12%
8,Cc1cccc(N)n1,1.09%
9,CCOC(=O)CC,2.06%
10,CC[N+](C)(CC)CC,-0.676%
11,Cc1ccc(OC(=O)CC(C)C)cc1,12.6%
12,CCCC(=O)CC,0.0908%
13,O=C1CCCc2c(O)cccc21,-10.4% [at 42.5 µM]
14,CCCCCC(CC)OC(=O)CCCOc1ccc(Cl)cc1Cl (stereo not given),10.3%
15,O=C1Nc2ccccc2C1=O,1.64%
16,C/C(Cl)=C/CCl,0.822%
17,COCc1nnc(-c2ccc[n+]([O-])c2)n1-c1c(Cl)c(Cl)cc2[nH]c(=O)c(=O)[nH]c12,0.703%
18,COc1cnc(NS(=O)(=O)c2ccc(N)cc2)nc1,7.04% [at 42.5 µM]
19,CC(C)C(=O)Nc1cccc(C2CN3CCSC3=N2)c1 (stereo not given),1.92% [at 42.5 µM]
20,COC(=O)c1ccccc1Cl,4.73%
